The results in this text go back to PubChem BioAssay (NCI).

Molecules are shown by their SMILES. “And” between values parts separate entries of the source, which are not always exact repeats. Identical values can stand only once. Compounds without any hit were thinned out: in the full panel of roughly 83,000, 20% have a hit.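 How to read the values: 0–100, growth inhibition (40 = 60% inhibited); 0, no net growth; -100 to 0, cell death (-40 = 40% of starting cells died; -100 = all dead).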 A number with no mark means an inactive call. How the source made its calls: active means growth percent below 10; inactive means the rest.

For the assay, the system named is MDA-MB-468 breast. The assay can be described thus: NCI-60 one-dose screen, 48 h (100 = growth as untreated, 0 = no growth, -100 = all killed). The note with it: 10 µM unless noted.
Turning to `CCOC(=O)c1c(C)oc2ncnc(Nc3ccc(NC(=O)Nc4cccc(Cl)c4)cc3)c12`, the growth was 49.7%.
To `CC(C)/C(=N/O)c1ccccc1` belongs 105%; to `O=C(O)c1ccccc1Cc1ccc(F)c2ccccc12`, 110% and 102%.
